# High-throughput results from PubChem BioAssay.
# In the library only some 2.2% were active in any assay of this set; here they are far more common.
# KLF5 inhibitor = KLF5 expression inhibitors, primary screen, DLD-1 cells, luminescence; DLD-1 KLF5 promoter-luciferase reporter; hit rate 0.23% among 290,000; inhibition, % at 5 µM;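 active = inhibition above a per-plate limit of that plate's mean compound inhibition plus 3 SD, cut at about 60% in these data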;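 also: 0% = DMSO wells and 100% = LY294002 at 200 µM; higher means less KLF5 promoter-driven luciferase light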
# Ba/F3 V617F tox = reduced viability of JAK2V617F-dependent Ba/F3 cells, primary screen, JAK2V617F inhibitor project, cell-based, Ba/F3 EpoR-JAK2V617F, luminescence; ATP luminescence; inhibition, % at 5.6 µM; hit rate 1.1% among 220,000; AID 1446, 2008;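 active = inhibition above the campaign mean plus 3 SD over all tested compounds, cut at about 24% in these data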;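 also: cytokine-independent growth of Ba/F3 cells driven by EpoR plus mutant JAK2; 0% = DMSO-treated cells and 100% = JAK inhibitor I control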
# aSyn UTR inh = MLPCN primary screen, SNCA 5' untranslated region. alpha-synuclein 5'UTR reporter, inhibitor activity. AID 1813, 2009. inhibition, % (tested at 7.5 µM). hit rate 0.82% among 300,000; in the data active = inhibition above about 60%;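 also: H4 neuroglioblastoma cells stably carrying SNCA 5'UTR luciferase fusion; 0% = DMSO wells and 100% = positive control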
# BaF3 parental = parental Ba/F3 cell viability inhibition, counter-screen for JAK2V617F inhibitor project, murine pro-B, CellTiter-Glo luminescence | CellTiter-Glo ATP luminescence | inhibition, % at 5.6 µM | hit rate 1.1% among 220,000 | AID 1486, 2009;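 active = inhibition above a per-campaign cutoff, the mean inhibition of all tested compounds plus 3 SD, cut at about 27% in these data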;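 also: 0% = DMSO wells and 100% = JAK Inhibitor I control wells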
# APP transl inh = inhibitors of APP translation via 5'UTR reporter, primary screen, APP 5'UTR luciferase, SH-SY5Y cells. SH-SY5Y APP 5'UTR-luciferase reporter, luminescence. inhibition, % at 2 µM. hit rate 0.82% among 190,000. AID 1285, 2008;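 active = inhibition above a set limit, derived from the sample mean plus 3 SD, cut at about 45% in these data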
# IEC-6 tox = cytotoxicity in IEC-6 intestinal epithelial cells, primary screen, cytotoxicity control for KLF5 inhibitor project, cell-based, luminescence | IEC-6 cytotoxicity, luminescence viability | inhibition, % at 5 µM | hit rate 0.78% among 290,000; in the data active = inhibition above about 22%;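 also: 0% = plate median of test compound wells and 100% = cytotoxic reference compound wells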
# Starred values were filed as active, the others as inactive; . = not tested or not shown.
SMILES,KLF5 inhibitor,Ba/F3 V617F tox,aSyn UTR inh,BaF3 parental,APP transl inh,IEC-6 tox
CC(=O)c1ccc(OCC(C)C)c(CC(C(N)=O)C(N)=O)c1,-9.0,0.0,4.5,6.4,-4.3,-5.8
Cc1c(CCC(=O)N2CCC(C(=O)O)CC2)c(=O)oc2cc3oc4c(c3cc12)CCCC4,-10.8,.,74.1*,.,.,2.7
CCn1ccc(C(=O)Nc2ncc(C)s2)n1,-144.2,.,-46.4,.,.,-0.8
COCCCN=C1NN=C(c2cc(C)n(Cc3ccccc3Cl)c2C)CS1,-13.7,-2.0,22.6,3.9,76.4*,7.4
CCOC(=O)c1cnc2sc3c(n2c1=O)CCCC3,6.5,71.7*,.,63.9*,-25.4,12.0
CCOC(=O)c1csc(-c2snnc2C)n1,-7.4,2.7,-23.4,-0.7,.,9.6
CCOC(=O)c1ccc(NC(=O)Nc2ccc(Cl)cn2)cc1,16.4,-1.5,-34.0,1.4,-9.6,-1.6
Cc1ccccc1Cn1nnc(C(=O)Nc2cccc(C)c2C)c1N,7.2,25.9*,24.7,31.9*,13.3,7.1
CCN(CC)/C(=N\S(=O)(=O)c1ccc(F)cc1)c1ccccc1,-27.6,.,4.1,.,.,0.5
NC(=S)N=Nc1c(O)[nH]c2ccccc12,-39.5,0.6,24.5,4.0,10.8,-0.3
CC(C)(CNC(=O)CC1C(=O)NCCN1Cc1cccc(F)c1F)N1CCOCC1 (centres undefined),4.6,.,-8.3,.,.,-4.1
CCOC(=O)c1nn(-c2ccccc2)cc1O,-49.6,-0.6,-60.2,-4.1,.,-1.3
Cc1ccccc1-n1nc(-c2cccnc2)cc1C(=O)NN,-2.9,2.9,8.8,1.3,4.8,3.1
Clc1cccc(Nc2ncnc3ccc(Br)cc23)c1,2.4,3.8,-51.3,6.2,-8.3,30.4*
CC1CCCN(c2ccc([N+](=O)[O-])cc2C(=O)c2ccccc2)C1 (centres undefined),41.6,77.0*,84.1*,79.1*,93.9*,45.1*
CCCOc1ccccc1C1CC(=O)NC(C)=C1C(=O)OCC(C)C (centres undefined),-15.1,1.8,15.8,3.6,-11.2,2.8
c1ccc(-c2nnc(-c3ccccn3)nc2NC2CCCCC2)cc1,29.9,63.8*,101.2*,94.5*,76.7*,18.6
CCNc1oc(-c2ccc(OC)cc2)nc1S(=O)(=O)c1ccc(Br)cc1,0.9,4.3,-27.9,6.4,49.0*,1.9
CC(=O)OCCC(NS(=O)(=O)OCC(Cl)(Cl)Cl)c1ccccc1 (centres undefined),-15.7,.,25.9,.,.,2.5
CC(C)CCNC(=O)CCc1nnc2n(CCCOC(C)C)c(=O)c3ccccc3n12,-28.2,.,22.3,.,.,2.4
Cc1ccc(N/C(N)=N/c2nc3c(c(=O)[nH]2)CCCC3)c(C)c1,1.8,0.6,-6.8,4.5,-15.5,2.5
Cc1ccc(C(=O)C2CCN(C(=S)NCCCOC(C)C)CC2)cc1,-28.2,.,9.6,.,.,-10.7
CCCCN(CC)Cc1c(O)ccc2c(-c3ccccc3)cc(=O)oc12,-1.6,21.7,24.6,29.0*,.,2.7
c1ccc2c(c1)CCN(c1nc3cc4c(cc3s1)OCCO4)C2,-4.8,2.0,75.1*,3.7,-147.8,14.6
Cc1cc(NC(=O)CSc2nnc(-c3ccccc3)c(-c3ccccc3)n2)no1,-3.1,-1.6,38.9,3.2,62.7*,-4.0
SMILES,KLF5 inhibitor,Ba/F3 V617F tox,aSyn UTR inh,BaF3 parental,APP transl inh,IEC-6 tox
Cc1ccc(C)c(C(=O)COC(=O)CCN2C(=O)C3C4CCC(C4)C3C2=O)c1 (centres undefined),-14.1,.,-1.1,.,.,-9.4
COc1ccc(/C=N/NC(=O)c2nc(-c3ccccc3)n(-c3ccccc3)n2)c(O)c1,-15.0,-4.2,87.1*,2.3,49.3*,2.6
CSc1nnc(NC(=O)c2nc(S(=O)(=O)Cc3ccccc3F)ncc2Cl)s1,-6.7,.,-9.4,.,.,2.7
C=CCOc1ccccc1CNc1cccc(F)c1,-21.1,0.0,-48.5,4.0,56.9*,-0.9
CCCCOc1ccccc1NC(=O)Cn1c(-c2nonc2N)nc2ccccc21,18.7,1.7,124.2*,8.9,90.5*,1.0
CCCCC(=O)NC(c1ccccc1Cl)c1ccc2cccnc2c1O (centres undefined),71.5*,.,83.4*,.,.,19.4
CC(=O)Nc1cccc(C(=O)/C=C/c2ccc(/C=C/C(=O)c3cccc(NC(C)=O)c3)cc2)c1,5.3,1.0,-128.9,5.8,92.4*,-0.7
CCCc1nc2n[nH]c(N)c2c2c1CCC2,0.8,0.8,29.5,-0.3,6.3,6.6
